Test results published in ChEMBL document CHEMBL4513216, “Probing the Open Global Health Chemical Diversity Library for Multistage-Active Starting Points for Next-Generation Antimalarials” (ACS Infect Dis, 2020).
The whole screen tested about 65,000 compounds, of which about 2,100 (3.2%) showed an effect of 50% or more. The median lay at about -52%. The list comes from a sample in which strong results are over-represented; it also holds similar structures and randomly drawn compounds.

tested on: Plasmodium falciparum; experiment: Screen against P. falciparum Asexual Blood Stage (ABS), at 5uM; type: functional, Dd2; conditions: tested at 5 uM

Structure (SMILES)	INHIBITION
COc1cc2c(cc1CN1CCc3sccc3C1C)OCO2 (stereo not given)	69.3%
Cc1cccc(CN(Cc2ccccn2)S(=O)(=O)N(C)C)c1	-25.3%
O=C(O)c1cc(-c2ccc3c(c2)OCO3)cc(S(=O)(=O)NC2CC2)c1	-33.6%
CSC(C)(C)CNC(=O)NC1CCN(CC2CC2)C1 (stereo not given)	-35.8%
Cc1c(C(=O)O)cnn1-c1ccc(-c2nc(C(C)(C)C)no2)cn1	-116%
NC(=O)C(c1ccc(F)cc1)N1CCN(CCO)CC1 (stereo not given)	-133%
Cc1ccc2c(c1)CN(C(=O)c1ccccc1F)C(CN(C)C)CO2 (stereo not given)	50.4%
COc1ccc(CNc2c(N3CCN(C(C)=O)CC3)c(=O)c2=O)cc1	-16.8%
Cc1noc(C)c1CN1C[C@@H]2CCCO[C@@H]2[C@H](Nc2ccccn2)C1	-37.5%
Cc1nnc2n1CCN(C(C(=O)NC1CC1)c1ccc(F)cc1)C2 (stereo not given)	-127%
CC1CCN(CCNC(=O)c2ccn(-c3ccccc3)n2)CC1	24%
O=C1CC(CNc2cncc(Cl)n2)c2ccccc2N1 (stereo not given)	66.1%
CNc1nc(N2CCN(CC=C(C)C)C(CCO)C2)nc2c1CCC2 (stereo not given)	-7.97%
CN(Cc1noc(C2CC2)n1)C1CCN(Cc2cccc(F)c2F)C1 (stereo not given)	26.6%
CCS(=O)(=O)N[C@H]1CN(CC(C)(C)N2CCOCC2)C[C@@H]1C1CC1	-11.1%
CN1CCC(c2cccc(Cc3ccccc3)n2)CC1	3.76%
Cc1[nH]c(=O)[nH]c(=O)c1CN1CCCC(CCc2c(F)cccc2F)C1 (stereo not given)	-44.3%
COc1cc(CN2CCCC2)ccc1Oc1ccc2c(c1)CC(CN)O2 (stereo not given)	59.8%
CS(=O)(=O)N1CCN(C(=O)CCn2cccn2)CC1	-7.11%
Cc1ccc(C(=O)O)cc1CNC(=O)CN1CC[C@](C)(O)C(C)(C)C1	-0.0274%
CN(C)CCCNC(=O)c1cnc(Cc2ccc(F)cc2)s1	27.4%
Cn1cc(CN2CCCC(c3nccnc3-c3cccc(F)c3)C2)cn1 (stereo not given)	-45.2%
CCC1(CC)Cc2ccccc2-c2nc(NCCO)[nH]c(=O)c21	1.11%
CCc1ccccc1N1CC(c2nnc(N)s2)CC1=O (stereo not given)	-94.9%
COCC(=O)Nc1ccc(-c2noc([C@@H]3CCCN3C)n2)cn1	-28.7%
CN(C)CC1CSCCCN1S(=O)(=O)Cc1ccc(C(F)(F)F)cc1 (stereo not given)	10.1%
Cc1ccc(CN(CCCO)Cc2nc3ccccc3[nH]2)s1	-76.9%

Structure (SMILES)	INHIBITION
CCc1nc2c(c(C)c(C)n2Cc2cccnc2)c(N)c1C	20.4%
O=C1NCCCC[C@@H]1NC(=O)C1(N2CCCCC2)Cc2ccccc2C1	-107%
CNS(=O)(=O)CCCN(C)Cc1cc(C)ccc1OC	26.6%
CCCc1nc2c(c(C)c(C)n2Cc2ccncc2)c(N)c1CC	60.3%
Cc1cc2n(n1)CC(CNC1CCN(Cc3ccncc3)CC1)CN2 (stereo not given)	-0.937%
CNC(=O)CN1CCCC12CCN(C(=O)c1ccoc1)CC2	53.1%
COCC1CC2(CCN(Cc3ccc(C)o3)CC2)CN1C(C)C (stereo not given)	34.5%
Cc1noc(Cl)c1CCC(=O)N1CCN(c2ncccn2)CC1	-34.8%
NC1CCCCN(Cc2cc(C3CCCCC3)no2)C1 (stereo not given)	62%
CC(=O)c1cccc(NCC(=O)NC(N)=O)c1	-105%
Cc1noc(C)c1CC(=O)N1CCCN(C)c2ccc(Cl)cc21	-70.5%
CC(C)CSCCCNC(=O)C1CCC1	-47.5%
Cc1ccc(S(=O)(=O)N2C[C@H](C3CC3)[C@@H](N)C2)cc1F	14.8%
OC1(CNCc2ccc(F)c(C(F)(F)F)c2)CCOC1 (stereo not given)	-1.68%
Cc1cc(Br)ccc1C(=O)NCCN1CCCCCC1	30.2%
Fc1ccc(CCC2CCCN(Cc3c[nH]cn3)C2)c(F)c1 (stereo not given)	61.6%
O=C(CCN1CCCC1c1cccc2c1OCCO2)N1CCOCC1 (stereo not given)	-24.9%
Cc1sc2nc(CCN)nc(N3CCS(=O)(=O)CC3)c2c1C	-119%
COc1ccc(NC2(C(=O)N3CCCn4cncc4C3)CCCC2)cc1	45%
CC(C)CC(C)NC1CCN(c2ccc(-c3cscn3)cc2)CC1 (stereo not given)	-115%
COCC(=O)N(C)Cc1nc(N2CCCC2)ncc1-c1ccncc1	-9.28%
COCc1ncn2c1CN(C(=O)c1cccc3cccnc13)CC2	-90.6%
CO[C@H]1CN(C(=O)c2ccc3oc(C)cc3c2)C[C@@]12CCCO2	-39.5%
COCCN1CCN(Cc2cnc(C(C)C)nc2)CC1	-72.3%
Cc1ccc(C(CNCc2cccc3c2OCO3)N2CCOCC2)o1 (stereo not given)	65.7%
O=C(O)CC(CC(=O)NCCc1ccsc1)c1cccs1 (stereo not given)	-112%
CCc1cnc(N2CCC3(CCN(Cc4cccc(C)c4)C3=O)C2)nc1 (stereo not given)	44.1%

Structure (SMILES)	INHIBITION
CN(C)Cc1cc(C2CCCN(S(=O)(=O)c3cccc(Cl)c3)C2)nn1C (stereo not given)	56.5%
CCc1noc(C2CCCCN2C(=O)c2nnc3ccccc3n2)n1 (stereo not given)	65.5%
CCOc1ccccc1C(N)CC(C)C (stereo not given)	33.2%
CC1=C(c2ccc(Cl)cc2)S(=O)(=O)N=C1N1CCc2ccccc21	-35.6%
COc1cc(C(=O)N2CC3(CCNCC3)c3cc(Cl)ccc32)ccn1	65.4%
CCC(NC(=O)NCc1cccc(N(C)C)n1)c1nccs1 (stereo not given)	-84.7%
N#CCCN(C(=O)CN1CCCC1Cc1ccccc1)c1ccccc1 (stereo not given)	22.1%
FC(F)(F)c1nc(NC2CCCCC2)c2ccccc2n1	-10.5%
Cc1ccc(CN(CCCN2CCOCC2)Cc2cnc(C)n2C)o1	55.1%
O=C(c1cccnc1SC/C=C/c1ccccc1)N1CC[C@H](O)C1	-66.8%
CC1CCCCN1CCNC(=O)c1ccn(-c2ccccc2)n1 (stereo not given)	22%
Cc1nc(CN(C)c2nccc(N(C)C)n2)cs1	27.2%
Clc1cccc(CNc2cnn(CCN3CCCCC3)c2)c1	53.3%
CN(Cc1ccco1)C1CCC12CCN(C(=O)N1CCCC1)CC2 (stereo not given)	-76%
Cc1noc(C(C)C)c1C(=O)NCC1CCCN1Cc1ccccc1 (stereo not given)	65.7%
N#CCCN(C(=O)CN1CCCC1c1ccsc1)c1ccccc1 (stereo not given)	1.81%
c1coc(-c2nc(CN3CCCC(Cn4cncn4)C3)cs2)c1 (stereo not given)	-19.5%
Fc1ccc(CN2CCc3ncnc(C4CCOC4)c3CC2)cc1 (stereo not given)	-78.8%
c1cnn(Cc2cnc3n2CCN(CC2CCCCC2)C3)c1	4.97%
Cc1cc(=O)[nH]c(=O)n1Cc1ncc(-c2ccccc2C(=O)O)s1	-46.1%
O=C(c1cnccn1)N1CCC2(CC1)CCN(Cc1ccccn1)C2=O	-85.2%
Cc1nn(C)c(C)c1C1CCCN1C(=O)c1ccc(N(C)C)nc1 (stereo not given)	-54.2%
O=C(c1nn[nH]c1Nc1ccc(Cl)cc1)N1CCCCCC1	23.3%
CN(C)CC(=O)N1C[C@@H]2CC[C@H](Oc3ccccc3)[C@@H]2C1	61.8%
Cc1csc2c(N3CCC(NCCCC4CCOC4)CC3)ncnc12 (stereo not given)	-85.3%
CCC[C@H]1CN(S(=O)(=O)c2cc(C)ccc2C)C[C@@H]1N	68.6%
CCN(CC)Cc1nc2c(o1)CN(S(=O)(=O)c1cccs1)C2	-61.5%

Structure (SMILES)	INHIBITION
COc1ccc(C[C@H]2CN(Cc3ccoc3)CC[C@@H]2OC)cc1	64.8%
O=C(c1cn[nH]c1)N1CCC2(CCCN(Cc3ccc(F)c(F)c3)C2)C1 (stereo not given)	-25.8%
CN(C)C(=O)c1cnc2n1CCN(Cc1cccnc1)C2	-6.2%
CN(Cc1ccco1)C[C@H]1OC[C@@H]2CCN(Cc3ccsc3)C[C@@H]21	67.3%
Cc1nnc2ccc(N3CCC(C(=O)Nc4nccs4)CC3)nn12	-16.3%
Cc1cnn(C2CN(Cc3nnc(-c4ccccc4Cl)o3)C2)c1	11.9%
O=C(NC1CCC1)[C@@H]1C[C@@H]2CCN(Cc3cccs3)C[C@@H]2O1	-168%
CN1CCCC2(CCN(S(=O)(=O)c3ccc(-c4cnco4)s3)C2)C1=O (stereo not given)	-16.8%
COc1ncccc1CNCc1c(C(C)C)nn(C)c1N(C)C	11%
CN1CCC(Oc2ccc(-n3ccnc3-c3ccncc3)cc2)CC1	-17%
Cc1noc(C)c1CN1Cc2ccnn2CC(C(=O)NCC2CC2)C1 (stereo not given)	-30.3%
CN1[C@@H]2CC[C@H]1CN(c1nc(-c3ccncc3)nc3c1cnn3C)CC2	-86.6%
COc1ccc(S(=O)(=O)N2CCC[C@@H]3CN(C(=O)C4CC4)C[C@@H]32)cc1	-95.9%
CN(CC1CCCCO1)c1nc(-c2cccnc2)nc2c1CCNC2 (stereo not given)	-14.1%
CC(C)Oc1cccc(CN2CCC(C(C)N3CCOCC3)CC2)c1 (stereo not given)	55.8%
CC(C)c1nc(C2CCCN2Cc2ccncc2Cl)no1 (stereo not given)	-53.3%
NC(=O)c1ccn(COc2ccccc2Cl)n1	-63.1%
O=C1OCCN1Cc1ncnn1Cc1c(F)cccc1Cl	-76.9%
Cc1ccc(CCC(=O)N2CCC(Nc3cccnn3)CC2)cc1	-69.1%
COc1cccc(CNCCNS(=O)(=O)Cc2ccccc2)c1	55.5%
O=C(c1ccoc1)N1CC[C@@H]2O[C@@H](COCc3ccccn3)CC[C@@H]21	-109%
Cc1cc(C(=O)NCc2ccnc(N3CCOCC3)c2)c(C)s1	50.6%
O=c1[nH]ccc2cc(-c3cc(O)cc(CCC4CCCCN4)c3)ccc12 (stereo not given)	-57.5%
O=S1(=O)CCC(CNS(=O)(=O)N2CCc3ccccc3C2)C1 (stereo not given)	-114%
